Rows were chosen to be rich in hits. Some 27% of all compounds tested hit in one or more screens of this group.
CYP2C19 inhib = human CYP2C19 inhibition. CYP2C19 Supersomes, luciferin-H EGE luminescence, 30 min. P33261. inhibition, % at 5 µM. hit rate 21% among 96,000;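 active = CYP2C19 inhibition above a set limit at 5 µM in the primary screen, cut at about 50% in these data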
Target sequence (P33261 whole entry, looked up): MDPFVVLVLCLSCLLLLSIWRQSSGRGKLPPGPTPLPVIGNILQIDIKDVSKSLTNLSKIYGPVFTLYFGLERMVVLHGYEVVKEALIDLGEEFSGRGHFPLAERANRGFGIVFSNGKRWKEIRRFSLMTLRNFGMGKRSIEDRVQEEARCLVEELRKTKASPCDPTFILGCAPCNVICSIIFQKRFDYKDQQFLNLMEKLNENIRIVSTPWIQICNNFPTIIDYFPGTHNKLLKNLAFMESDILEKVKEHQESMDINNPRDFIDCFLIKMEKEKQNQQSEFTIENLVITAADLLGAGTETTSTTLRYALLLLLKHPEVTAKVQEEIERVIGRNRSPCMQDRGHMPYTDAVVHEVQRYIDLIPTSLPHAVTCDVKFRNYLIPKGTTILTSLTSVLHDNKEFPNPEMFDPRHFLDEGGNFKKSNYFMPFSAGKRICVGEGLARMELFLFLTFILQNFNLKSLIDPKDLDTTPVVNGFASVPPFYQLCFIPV
CYP2C9 inhib = blocks human cytochrome P450 2C9. P11712. CYP2C9 Supersomes, luciferin-H conversion, luminescence. inhibition, % at 5 µM. hit rate 20% among 96,000;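 active = blocking of liver enzyme CYP2C9 beyond about 50% at 5 µM, limit read from the data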
Cav3 T inh = inhibitors of human Cav3.2 T-type calcium channel | AID 449739 | Cav3.2-expressing cells, Fluo-4 calcium fluorescence FDSS; stronger effect = lower value | B-score at 10 µM | O95180 | hit rate 4% among 100,000;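 active = single-dose well whose peak fluorescence ratio is a statistical outlier from its plate by either plate-standardised score or position-corrected B-score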
CYP2C9 activ = activators of human CYP2C9 | activation factor at 5 µM | recombinant CYP2C9, luciferin-H conversion, luminescence; stronger effect = higher value; factor 1 = untreated enzyme, 0 = blocked | AID 1024 | P11712 | hit rate 1.4% among 96,000;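 active = activation factor of 2 or more for CYP2C9 at a 5 µM dose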
CYP2C19 act = increases human CYP2C19 enzyme activity. P33261. activation factor at 5 µM. recombinant CYP2C19, luciferin-H EGE luminescence; stronger effect = higher value; 0 = fully inhibited enzyme, 1 = untreated enzyme. AID 1025. 96,000 tested, under 10 active;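 active = activation factor of at least 2 at 5 µM in the primary screen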
Hits are given with their value; - = inactive; . = no result given.

SMILES | CYP2C19 inhib | CYP2C9 inhib | Cav3 T inh | CYP2C9 activ | CYP2C19 act
CC1CN(CCCCOc2ccc(C(C)C)cc2)CC(C)O1 (stereo unspecified) | - | - | - | - | -
COc1ccc(NC(=S)N/N=C2/CCCc3c(C)cc(C)cc32)cc1 | - | - | - | - | -
Cc1ccc(NS(=O)(=O)c2ccccc2)c2c1CC(C)(C)O2 | 66 | - | - | 2 | -
O=C1c2ccccc2C(=O)N1CCc1csc(-c2ccc(F)cc2)n1 | 100 | - | . | - | -
CC1=CCC2C(=O)N(C(C)c3ccccc3)C(=O)C2C1 (stereo unspecified) | 94 | - | - | - | -
Cc1ccccc1Cn1c2ccccc2c2cn[nH]c(=O)c21 | - | - | - | - | -
Cn1c(=O)c2c(nc(SCC(=O)NC34CC5CC(CC(C5)C3)C4)n2C)n(C)c1=O | - | - | - | - | -
CC(C)(C)NC(=O)COc1ccc(-c2ccccc2)cc1 | - | - | - | - | -
CCN=C1SC(CC(=O)Nc2ccccc2)C(=O)N1CC (stereo unspecified) | - | - | - | - | -
COc1ccc(CN2C(=O)CN=C2Nc2cc(C)ccc2C)cc1 | - | 57 | - | - | -
N#Cc1c(-c2ccco2)nc(SCC(=O)Nc2cccc(Cl)c2)[nH]c1=O | 60.5 | 99.0 | - | - | -
COc1cc(S(=O)(=O)N2CCCCC2)ccc1NC(C)=O | - | - | - | - | -
Fc1ccc(NC(=S)Nc2ccc(F)c(Cl)c2)cc1Cl | 98 | 86 | -4.1 | - | -
N#CC1=C(N)OC2=C(C(=O)CCC2)C12CCN(C(=O)OCc1ccccc1)CC2 | 99 | 66 | - | - | -
CCOc1ccc2nc(SCC(=O)c3ccc(Cl)s3)sc2c1 | - | - | - | - | -
Fc1ccccc1COc1ccc(Br)cc1CNCc1ccncc1 | 99 | 84 | - | - | -
Cc1ccc(S(=O)(=O)N2CCCC2C(=O)Nn2cnnc2)cc1 (stereo unspecified) | - | - | - | - | -
O=C(c1ccc(C(=O)N2CCCc3ccccc32)nc1)N1CCCc2ccccc21 | - | - | - | - | -
COc1cc(COCC(O)CN2CCOCC2)cc(OC)c1OC (stereo unspecified) | - | - | . | - | -
Cc1cc(S(=O)(=O)N2CCN(c3ccccc3C)CC2)ccc1F | 97 | 95 | - | - | -
CCOC(=O)Nc1ccc2c(c1)OCO2 | - | - | - | - | -
CC1(C)Cc2c(C#N)c(NCCN3CCOCC3)nc(-c3ccco3)c2CO1 | - | - | - | - | -
CC(C)c1ccc(NC(=O)C(c2ccccc2)N2CCC3(CC2)OCCO3)cc1 (stereo unspecified) | - | - | -7.4 | - | -
COc1ccccc1NC(=O)CCCC(=O)OCC(F)(F)C(F)F | 87 | - | - | 2.8 | -
CC(C)C(C)(C#N)NC(=O)CSc1nc2scc(-c3ccco3)c2c(=O)n1-c1ccccc1 (stereo unspecified) | - | 55 | -5.1 | - | -
SMILES | CYP2C19 inhib | CYP2C9 inhib | Cav3 T inh | CYP2C9 activ | CYP2C19 act
O=C(CN(c1ccccc1)S(=O)(=O)c1ccccc1)NCCSc1nc2ccccc2s1 | . | . | - | . | .
CCc1ccc(/C=C/C(=O)c2c(C)cc(C)[nH]c2=O)cc1 | 80 | - | - | - | -
C/C(=N/Oc1nc(C)cc(C)n1)c1ccccc1 | - | - | - | - | -
O=C(c1ccc(OCC2CCCO2)cc1)N1CCN(c2ccccc2)CC1 (stereo unspecified) | - | - | - | - | -
Cc1nc(N2CCN(C(c3ccccc3)c3ccccc3)CC2)[nH]c(=O)c1C | - | - | - | - | -
O=c1c(-c2ccc(O)cc2)coc2cc(OC3OC(CO)C(O)C(O)C3O)ccc12 (stereo unspecified) | . | . | - | . | .
CCOC(=O)Cc1cc(OC)c(OC)cc1Cc1cc(OC)c(OC)cc1CC(=O)OCC | 55.3 | - | - | - | -
COc1ccc2cc(CN(Cc3cccnc3)S(=O)(=O)c3ccccc3)c(=O)[nH]c2c1 | - | - | - | - | -
O=S(=O)(Nc1ccc(S(=O)(=O)Nc2cccc3ccccc23)cc1)c1ccccc1 | 83 | 90 | - | - | -
COc1cccc(N2CC(C(=O)Nc3ccc(C(=O)OC(C)C)cc3)CC2=O)c1 (stereo unspecified) | 51 | 71 | -4.6 | - | -
COc1ccc(C(=O)Nn2c(SCC(=O)NC3CCCC3)nc3ccccc3c2=O)cc1 | - | - | - | - | -
CCCN=Cc1sc2ccc(OCC)cc2c1O | 69 | - | - | - | -
O=C(c1cc(-c2ccccc2)nc2ccccc12)N1CCOCC1 | - | - | - | - | -
O=C(Nc1ccc2nsnc2c1)c1cccs1 | 55 | - | - | - | -
O=C1CCC([N+](=O)[O-])C(c2cccc(Cl)c2Cl)N1 (stereo unspecified) | - | - | - | - | -
Cc1n[nH]c(C)c1S(=O)(=O)N1CCCC(C(=O)Nc2nccs2)C1 (stereo unspecified) | 61.0 | 73.4 | - | - | -
CCOC(=O)c1c(-c2cccs2)csc1NC(=O)COC(=O)c1c(C)noc1C | - | 87 | - | - | -
Cc1ccc(CNC(=O)C2CCCN(S(=O)(=O)c3c(C)n[nH]c3C)C2)cc1 (stereo unspecified) | 70.6 | - | - | - | -
Cc1ccc(OCC(=O)NCc2ccccn2)c(Br)c1 | 61 | - | - | - | -
CCOC(=O)N1CCN(/C=C(\C#N)c2nc3ccccc3s2)CC1 | 80 | 71 | - | - | -
CC12C(=O)N(CCC(=O)O)C(=O)C1C1C=CC2C1 (stereo unspecified) | - | - | - | - | -
CCSc1nc2c(c(=O)n1CC)SC(C)C2 (stereo unspecified) | - | - | - | - | -
Cc1cc(C)c(NC(=O)CN2C(=O)NC3(CCOc4ccccc43)C2=O)c(C)c1 (stereo unspecified) | - | - | - | - | -
O=C(Oc1cccc2c(OC(=O)N3CCCC3)cccc12)N1CCCC1 | . | . | - | . | .
CCOC(=O)Cc1csc(NC(=O)CSc2ncnc3c2cnn3-c2ccccc2Cl)n1 | 70.1 | 90.5 | -6.24 | - | -
SMILES | CYP2C19 inhib | CYP2C9 inhib | Cav3 T inh | CYP2C9 activ | CYP2C19 act
O=C(CS(=O)(=O)c1c[nH]c2ccccc12)Nc1ccc2c(c1)OCCO2 | 68 | - | - | - | -
Cc1cc(C)n(Cc2ccc(Cl)cc2Cl)c(=O)c1S(=O)(=O)c1ccccc1 | - | 91.5 | -4.33 | - | -
Cc1ccc(NS(=O)(=O)c2ccc(OCC(=O)N3CCOCC3)cc2)cc1 | 56.8 | - | - | - | -
O=C(C1CCC1)N1CCN(Cc2ccccc2)CC1 | 93.1 | - | - | - | -
O=c1c2ccccc2nc(SCc2cn3ccsc3n2)n1-c1ccccc1 | 84 | 94 | . | - | -
CN1CC(=O)N(CCOc2ccccc2)C1=O | - | - | - | - | -
Cc1ccc2c(c1)nnn2C1CCN(C(=O)NC23CC4CC(CC(C4)C2)C3)CC1 | 54.9 | - | - | - | -
CCOc1ccc(N=C(NC#N)SC)cc1 | 70.0 | - | - | - | -
Cc1ccc2nc(SCCCCOc3ccccc3)[nH]c2c1 | 63 | 72 | -6.2 | - | -
N#CC1=C2SCN(Cc3ccco3)CN2C(=O)CC1c1c(F)cccc1Cl (stereo unspecified) | - | - | - | - | -
CCCn1c(C)cc(/C=C(\C#N)C(=O)OCC(=O)NC(=O)NC(C)(C)C)c1C | - | - | - | - | -
CCOC(=O)N1CCC(NS(=O)(=O)c2ccc3c(c2)CCN3C(C)=O)CC1 | - | - | - | - | -
